Compound activity (PubChem BioAssay)
Hits are enriched below; roughly 1.6% of the tested compounds scored in any of these assays.
KCNQ2 inh: KCNQ2 (rat) channel inhibition; O88943; B-score at 10 µM; CHO-K1 KCNQ2, FluxOR thallium flux, 20 min; active compounds read low; AID 2156; 310,000 compounds, 1.1% hits;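 active means fluorescence ratio B-score at most minus 3 library SDs, with starting brightness B-score within 2 library SDs, cut at about -5.5 in these data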
Target sequence (O88943 whole entry, looked up): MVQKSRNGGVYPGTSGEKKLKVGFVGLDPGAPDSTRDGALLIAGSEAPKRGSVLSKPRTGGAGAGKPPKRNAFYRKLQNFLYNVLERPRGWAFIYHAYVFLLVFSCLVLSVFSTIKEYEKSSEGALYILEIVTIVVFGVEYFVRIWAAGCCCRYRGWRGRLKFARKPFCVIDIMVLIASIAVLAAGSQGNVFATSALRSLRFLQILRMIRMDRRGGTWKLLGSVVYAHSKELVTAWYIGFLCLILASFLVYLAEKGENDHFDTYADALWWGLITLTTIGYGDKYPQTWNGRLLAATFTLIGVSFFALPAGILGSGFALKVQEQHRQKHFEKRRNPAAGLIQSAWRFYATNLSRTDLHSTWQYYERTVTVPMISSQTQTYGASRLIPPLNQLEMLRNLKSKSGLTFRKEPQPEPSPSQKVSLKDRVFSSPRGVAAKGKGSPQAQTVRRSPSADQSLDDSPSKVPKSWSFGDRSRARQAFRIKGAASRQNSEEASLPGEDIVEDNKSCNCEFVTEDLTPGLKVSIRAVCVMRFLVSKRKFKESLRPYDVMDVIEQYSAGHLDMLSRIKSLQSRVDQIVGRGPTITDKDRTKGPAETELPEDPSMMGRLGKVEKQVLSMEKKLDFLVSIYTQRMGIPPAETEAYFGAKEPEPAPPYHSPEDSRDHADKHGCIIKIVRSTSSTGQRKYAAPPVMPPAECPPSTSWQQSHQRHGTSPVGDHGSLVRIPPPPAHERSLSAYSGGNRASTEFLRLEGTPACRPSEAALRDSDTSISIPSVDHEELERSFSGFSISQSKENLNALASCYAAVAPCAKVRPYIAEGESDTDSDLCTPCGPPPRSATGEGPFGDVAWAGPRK
KCNQ2 pot: enhances the rat KCNQ2 potassium channel | O88943 | CHO-K1 KCNQ2, FluxOR thallium flux fluorescence; active compounds read high | B-score at 10 µM | 310,000 compounds, 0.54% hits;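 active means fluorescence ratio B-score at least 3 SD of library B-scores, with initial fluorescence B-score within 3 of them, cut at about 5.3 in these data; same plate scores as AID 2156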;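 further: B-score of peak minus minimum over baseline fluorescence ratio after K+ and Tl+ stimulus; positive B-score means potentiation of KCNQ2 with more thallium influx and brighter signal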
Each line names hits and unclear results; the compound was inactive in the other large screens.

CC1Cc2ccccc2N1S(=O)(=O)c1cccc(C(=O)N2CC(=O)Nc3ccccc32)c1 (configuration not stated)	none (no result: KCNQ2 pot)
CCN1CCN(CCNC(=O)c2ccc3c(c2)N(Cc2ccc(F)cc2)C(=O)/C(=C/c2ccccc2)S3)CC1	KCNQ2 inh -6.5
CCc1nc(N2CCC(C)CC2)c2oc3ccccc3c2n1	KCNQ2 inh -5.87
CC(C)c1ccccc1NC(=S)NC1CCCCC1	none (no result: KCNQ2 pot)
O=C(CCN1Cc2ccccc2C1)c1ccc2c(c1)OCCO2	KCNQ2 inh -5.9
COc1ccc(N2C(=O)/C(=C\c3ccco3)N=C2SCC(=O)N(C(C)C)C(C)C)cc1Cl	none (no result: KCNQ2 pot)
NS(=O)(=O)c1ccc(N=Nc2ccc(O)c3ncccc23)cc1	none
COc1ccc2c(c1)Sc1ccccc1N2CCN(C)C	none (no result: KCNQ2 pot)
c1ccc(N2CCOCC2)c(Nc2nc3ccccc3n3cnnc23)c1	KCNQ2 inh -6.3
COc1cccc(CNC(=O)C2=C(C)C(=O)OC23CCC(C)CC3)c1 (configuration not stated)	KCNQ2 inh -6.9
O=S(=O)(NCCc1ccc(Cl)cc1)c1cccc2cccnc12	none (no result: KCNQ2 pot)
COc1ccc(-c2noc(-c3cccnc3)n2)cc1OC	none (no result: KCNQ2 pot)
CCCCCNc1nc(NCCCO)c(C#N)c2c1CN(C)CC2	none
CCCCCCCCN1[C@@H](CC(=O)OCC)c2cc(F)ccc2S1(=O)=O	none (no result: KCNQ2 pot)
COc1ccc(C)cc1NC(=O)Nc1ccc(C(=O)N2CCCC2)cc1	none (no result: KCNQ2 pot)
Cc1ccc(C)c(NC(=O)CN(C)C(=O)c2ccc(-c3cccc(C(F)(F)F)c3)o2)c1	none (no result: KCNQ2 pot)
Cc1ccccc1Nc1nc(N)nc(COC(=O)CCS(=O)(=O)c2ccccc2)n1	none
COc1ccc(NC(=O)CCCC(=O)c2ccccc2)c(OC)c1	none (no result: KCNQ2 pot)
CCN1CCCC1CNC(=O)c1ccc2c(c1)NC(=O)/C(=C\c1ccc(C)cc1)S2 (configuration not stated)	KCNQ2 inh -7.6
CCn1c(CSCc2ccc(C)cc2)nnc1SCC(=O)N1CCN(c2ccccc2)CC1	KCNQ2 inh -7.8
CC1(C)SC(=S)N(/N=C/c2ccc(O)cc2)C1N(O)C(=O)Nc1ccc([N+](=O)[O-])cc1 (configuration not stated)	KCNQ2 inh -7.5
C=CCSC1=N/C(=C\c2cc(OCC)c(OC(C)=O)c([N+](=O)[O-])c2)C(=O)S1	KCNQ2 pot 7.11
O=C(NCC1CCCO1)c1cc(-c2ccccc2)nc2ccc(Br)cc12 (configuration not stated)	KCNQ2 inh -7.4
CC(C)c1ccc(/C=C/C(=O)NC2CCCCC2)cc1	none
CCOC(=O)c1cc2c(ccn2-c2ccc(F)cc2)n1CC(=O)NC(C)(C)C	KCNQ2 inh -6.7
O=[N+]([O-])c1cc2c(c(CSc3nnnn3-c3ccc(O)cc3)c1)OCOC2	none
COc1ccc(-c2noc(CN3CCN(C(=O)c4cccs4)CC3)n2)c(OC)c1OC	none
ClCc1nc2ccccc2c2ccccc12	none (no result: KCNQ2 pot)
COc1cccc(CN2CCNC(=O)C2CC(=O)NCCn2ccc3ccccc32)c1OC (configuration not stated)	none (no result: KCNQ2 pot)
CN1CCN(/N=C/c2ccc(-c3ccccc3)cc2)CC1	none (no result: KCNQ2 pot)
COc1cc(CNCCc2ccccc2F)ccc1OCc1ccc(Cl)nc1	none
COC(=O)c1sc(SC)c(S(=O)(=O)C(C)C)c1N/N=C(\C#N)C(=O)c1ccccc1	none
CN(C)CCNC(C(=O)Nc1cc(Cl)cc(Cl)c1)c1ccccc1 (configuration not stated)	none (no result: KCNQ2 pot)
O=C(CSc1nnc(-c2ccc(Cl)cc2)n1Cc1ccco1)NCc1ccc2c(c1)OCO2	KCNQ2 inh -5.89
N#Cc1c(-c2ccc(C(F)(F)F)cc2)cc(-c2ccccc2)[nH]c1=S	KCNQ2 pot 5.44
CCN(CC)CCCN(C(=O)c1ccccc1C)c1nc(-c2ccc(OC)cc2)cs1	none
O=C1/C(=C\c2c(NCCOCCO)nc3ccccn3c2=O)SC(=S)N1Cc1ccco1	none (no result: KCNQ2 pot)
CCN(CC)S(=O)(=O)c1cc(-c2nnc(-c3ccc(Br)cc3)o2)ccc1Br	KCNQ2 inh -7
O=S1(=O)CCOCCCN1Cc1ccccc1Br	none (no result: KCNQ2 pot)
O=C(N/N=C/c1ccco1)C1CC1	none
O=C(COc1ccccc1)NCC(c1ccco1)N1CCN(c2ccccc2)CC1 (configuration not stated)	none (no result: KCNQ2 pot)
COc1cc2c(cc1OC)CN(C(=O)C1CCCN1S(=O)(=O)c1ccc(C)cc1)CC2 (configuration not stated)	none (no result: KCNQ2 pot)
Cc1ccc(NC(=O)C(OC(=O)c2ccccc2Cl)c2ccccc2)cc1Cl (configuration not stated)	none (no result: KCNQ2 pot)
Cc1cc2ccccn2c1C(=O)c1ccncc1	none
CCN(CC)C(=O)C(=O)c1cn(CCOc2ccccc2)c2ccccc12	KCNQ2 inh -7.3
